Reference: PubChem BioAssay AID493214 (National Center for Advancing Translational Sciences (NCATS), 2011)
The source made the active and inactive calls. Calls follow the shape of the dose curve; as a rule, active = well fitted inhibition curve with a large enough effect; inactive = no such curve, though single readings can be large or run the other way.

Molecular target: 4'-phosphopantetheinyl transferase Sfp (Bacillus subtilis) (UniProt P39135)
Assay: Inhibitos of Bacillus subtilis Sfp phosphopantetheinyl transferase (PPTase): Dry Powder Followup
Details: purified Sfp PPTase enzyme assay, dry powder retest; series mostly up to 114 µM; activity change, negative = inhibition: at the top concentration
Excerpt: The covalent attachment of a phosphopantetheinyl (4'-PP) arm to a variety of synthases and other proteins is a key posttranslational protein modification. The 4'-PP is installed on the proteins post-translationally from coenzyme A (CoA) on a conserved serine residue by action of phosphopantetheinyl transferase (PPTase) enzymes. Phosphopantetheinylation is essential for synthase activity, and removal of the PPTase gene precludes natural product synthesis in microorganisms, or in the case of fatty acid biosynthesis, renders the organism unviable. PPTase enzymes belong to a distinct structural superfamily. Within bacteria, these enzymes are grouped into two classes based upon primary structure, the AcpS-Type and Sfp-Type PPTases.
Sfp-type PPTases, corresponding to an activator of surfactin production in Bacillus subtilis, are responsible for modifying type I polyketide and nonribosomal peptide synthases of prokaryotes. Sfp-type PPTases are responsible for the activation of a variety of pathogen-associated virulence factors. […]
In search of small molecule Sfp-PPTase inhibitors, a fluorescence quenching assay was developed for detection of Bacillus subtilis Sfp-PPTase enzymatic activity in a miniaturized high-throughput format. […]
Inhibition of Sfp-PPTase was detected by recording the fluorescence intensity change over a 30-minute reaction period at a 525 nm excitation and 598 nm emission. […]
Three uL of reagents, consisting of buffer (in columns 3 and 4 as negative control) and Sfp-PPTase (in columns 1, 2, 5 - 48) were dispensed into 1,536-well Greiner black solid bottom plate. […] The plate was then centrifuged at 1000 rpm for 15 seconds, and the fluorescence intensity recorded on a ViewLux High-throughput CCD imager (Perkin-Elmer) using standard BODIPY optics (525 nm excitation and 598 nm emission). The plate was then incubated for 30 minutes, and a second read on the ViewLux was performed. The fluorescence intensity difference over the 30-minute period was used to calculate the respective reaction rate for each well.

Chain of 4'-phosphopantetheinyl transferase Sfp (Bacillus subtilis) (P39135 whole entry, looked up): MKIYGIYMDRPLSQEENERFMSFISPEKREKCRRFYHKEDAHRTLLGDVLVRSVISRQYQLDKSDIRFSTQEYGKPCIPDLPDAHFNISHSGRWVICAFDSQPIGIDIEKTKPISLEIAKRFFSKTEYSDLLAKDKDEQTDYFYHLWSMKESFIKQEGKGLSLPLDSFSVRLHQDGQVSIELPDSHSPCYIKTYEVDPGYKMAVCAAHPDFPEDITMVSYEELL

Activity change, negative = inhibition, inactive:
Clc1ccccc1-c1nn2c(-c3ccncc3)nnc2s1 14.5%, Cn1c(SCC(=O)c2cc3ccccc3o2)nnc1-c1ccccc1 -7.43%, O=c1[nH]c2ccccc2n2c(-c3ccccc3)nnc12 -0.136%
